High-throughput results from PubChem.
Hits are enriched below; roughly 5.4% of the tested compounds scored in any of these assays.
Exocytosis inh = LAMP-1 surface exposure blockers, TALL-104 cells – cell-based, flow cytometry, MLPCN library, primary screen | TALL-104 LAMP-1 surface exposure; cells stimulated with thapsigargin and PMA | inhibition, % at 10 µM | 360,000 tested, 0.66% active | AID 651702, 2012;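 active = inhibition above about 55%, limit read from the data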
SMARCA2 act = SMARCA2 (BRM) function activators, primary screen, cell-based, luminescence, high throughput | MG213 cells, MMTV-luciferase reporter, dexamethasone, overnight | activation, % at 9.1 µM | 370,000 tested, 1% active | AID 652017, 2013; in the data active = activation above about 7.8%;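 also: 0% = vehicle wells and 100% = reference activator wells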
GASC-1 inh = inhibitors of GASC-1 histone demethylase, primary screen, biochemical, fluorescence, DELFIA europium | inhibition, % at 2.35 µM | GST-JMJD2C(1-420) H3K9me3 demethylation | 330,000 tested, 0.069% active | AID 2099, 2009;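 active = more than half of a compound's replicate wells show inhibition beyond 50%, single wells judged on their own value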;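 also: signal counts dimethyl H3K9 product captured on neutravidin plate; 0% = median of DMSO wells and 100% = 0.3 times that DMSO median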
MIN6 prolif = inducers of MIN6 beta-cell proliferation, primary screen, ATP luminescence, uHTS; AID 2380, 2010; 330,000 tested, 0.29% active; proliferation, % at 10 µM; MIN6 cells proliferation, ATPlite luminescence, 48 h; cells starved in 0.2% serum; 100% = growth in 10% serum;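 active = compounds whose signal lies at least 3.5 SD above the mean of all wells on their plate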;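 also: 0% = DMSO-treated cells in low-serum medium and 100% = 10% serum control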
PfM18AAP inh-1 = PfM18AAP inhibitors, malaria aminopeptidase, primary screen, biochemical, QFRET, recombinant enzyme | H-Glu-NHMec fluorogenic cleavage | inhibition, % at 7.35 µM | 290,000 tested, 1.2% active | AID 1822, 2009;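 active = inhibition above the campaign mean inhibition over all tested compounds plus 3 SD, cut at about 28% in these data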;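 also: 0% = plate median of test compound wells and 100% = 2 mM ZnCl2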
ALR inh = inhibitors of human ALR sulfhydryl oxidase, primary screen, biochemical, H2O2 detection, HRP-luminol luminescence, single point | FAD-linked sulfhydryl oxidase ALR (Homo sapiens), P55789 | purified ALR, DTT oxidation | inhibition, % (no concentration beside the values) | 290,000 tested, 3.8% active;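 active = mean replicate inhibition above about 79%, with every replicate also reaching it, limit read from the data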
Target sequence (P55789 whole entry, looked up): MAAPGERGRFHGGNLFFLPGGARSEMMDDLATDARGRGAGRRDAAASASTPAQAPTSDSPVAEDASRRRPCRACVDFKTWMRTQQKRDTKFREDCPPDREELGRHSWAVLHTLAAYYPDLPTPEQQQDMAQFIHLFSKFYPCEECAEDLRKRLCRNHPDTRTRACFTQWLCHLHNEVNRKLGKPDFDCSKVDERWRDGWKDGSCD
PfM18AAP inh-2 = PfM18AAP inhibitors, malaria aminopeptidase, confirmation, biochemical, QFRET, recombinant enzyme, triplicate; shares compounds with PfM18AAP inh-1; H-Glu-NHMec fluorogenic cleavage; inhibition, % at 7.35 µM; 2,400 tested, 28% active; AID 2170, 2009;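 active = mean inhibition over replicate wells above the hit cutoff set for the earlier primary screen, cut at about 29% in these data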;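 also: 0% = median of test compound wells and 100% = 2 mM ZnCl2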
CTSL1 confirm = cathepsin L1 inhibitors, retest, confirmation, counter-screen for PFM18AAP inhibitor project, biochemical, QFRET, triplicate; shares compounds with PfM18AAP inh-1; purified cathepsin L1, Z-Leu-Arg-MCA fluorescence; inhibition, % at 5.96 µM; 2,400 tested, under 10 active; AID 2178, 2009;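 active = average inhibition across replicates above the hit cutoff set in the earlier primary screen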;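 also: 0% = median of test compound wells and 100% = Z-Phe-Ala-diazomethylketone 1 µM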
Target sequence (P07711 whole entry, looked up): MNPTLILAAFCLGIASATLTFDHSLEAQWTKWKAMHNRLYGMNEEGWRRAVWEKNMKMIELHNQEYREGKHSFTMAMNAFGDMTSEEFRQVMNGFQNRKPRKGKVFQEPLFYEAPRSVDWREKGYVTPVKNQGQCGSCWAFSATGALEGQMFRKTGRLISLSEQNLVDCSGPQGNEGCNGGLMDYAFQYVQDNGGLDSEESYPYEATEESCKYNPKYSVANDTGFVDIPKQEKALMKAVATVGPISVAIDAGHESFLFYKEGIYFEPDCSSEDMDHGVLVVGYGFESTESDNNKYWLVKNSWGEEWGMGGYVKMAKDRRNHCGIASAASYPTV
Starred values were filed as active, the others as inactive; ? = inconclusive; . = no result given.

SMILES	Exocytosis inh	SMARCA2 act	GASC-1 inh	MIN6 prolif	PfM18AAP inh-1	ALR inh	PfM18AAP inh-2	CTSL1 confirm
Cn1c(=O)c2cc(S(=O)(=O)NC(C(=O)NCc3cccnc3)c3ccccc3)ccc2n(C)c1=O (configuration not stated)	2.2	5.0	-7.1	-3.1	-1.7	-5.1	.	.
O=C1[C@@H]2Cc3c([nH]c4ccccc34)C(c3ccccc3)N2C(=O)CN1C1CCN(Cc2ccccc2)CC1 (some centres not stated)	8.0	-2.2	14.1	-3.5	40.6*	30.9	-45.6	2.4
CCn1c(=O)n(CC)c2cc(N3CCCC3)c(NC(=O)c3ccc(F)cc3)cc21	0.4	0.7	-0.5	-0.8	34.9*	99.5*	-54.0	5.1
O=C(Nc1ccncc1)c1cc(C2CCCCN2C(=O)CCc2ccccc2)on1 (configuration not stated)	-2.4	0.0	.	.	.	.	.	.
O=C1Nc2ccccc2/C1=C/c1ccc([N+](=O)[O-])cc1	29.5	-3.0	-2.0	-6.9	35.1*	-5.7	-1.9	-1.7
O=C(COc1ccc(S(=O)(=O)N2CCOCC2)cc1Cl)NC1CCCCC1	4.3	1.5	-4.8	-4.9	4.6	-10.6	.	.
Oc1ccc(/C=N/Nc2ccc(Cl)nn2)cc1O	7.4	-0.3	17.9	-5.5	47.3*	99.5*	18.4	4.1
COc1cccc(/C=N/Nc2nnc(C)n2N)c1O	-5.4	-1.1	4.0	-1.4	38.9*	53.9	-7.8	-0.2
O=C(/C=C/c1ccc(O)c(O)c1)NC(=O)c1ccccc1O	1.7	5.4	-5.3	-4.0	77.2*	96.2*	62.3*	-0.9
Cc1c(O)c(CN2CCCCC2)cc2c1oc(=O)c1ccccc12	0.2	1.3	-5.1	-2.6	2.2	17.9	.	.
NS(=O)(=O)c1ccc(NC(=S)NCc2ccc(Cl)cc2)cc1	1.1	-1.6	-7.6	-0.8	35.1*	2.4	11.5	2.1
Cc1ccc(S(=O)(=O)NNc2nnc(C)c(=O)[nH]2)cc1	0.6	3.8	0.8	-4.4	73.9*	16.4	39.3*	-5.2
Cc1cc(C(=O)N(C)CC2CCCN(CCc3ccc(F)cc3)C2)c(C)o1 (configuration not stated)	-7.9	2.9	-6.3	-2.0	10.7	-7.8	.	.
CCOC(=O)[C@@]12CN(C(=O)OC(C)(C)C)CC=C1N(Cc1ccc(OC)cc1)C(=O)[C@H]2CC(=O)NCCCN1CCCC1=O	.	-3.9	.	.	.	.	.	.
COc1ccc(S(=O)(=O)N2CCCc3nc(-c4ccc(F)cc4)ccc32)cc1	.	-3.7	.	.	.	.	.	.
COCCCNC(=S)NNC(=S)Nc1ccc(OC)cc1	4.9	-0.7	18.9	-3.7	49.2*	38.4	-1.7	-4.3
Cc1nc(-c2ccc(O)c(O)c2)cs1	0.2	-5.8	4.7	-5.9	94.0*	99.5*	86.8*	-11.6
COc1cc(/C=N/N2C(=O)CSC2=S)ccc1O	4.4	0.2	-4.3	-3.1	32.6*	.	9.5	-1.5
Cc1c(Cl)cccc1NC(=S)Nn1cnnc1	-4.1	5.1	1.1	-0.9	75.9*	.	75.7*	2.1
O=c1c2ccccc2oc2ccc(NCCCn3ccnc3)cc12	-9.7	4.7	-9.6	-5.5	0.9	-12.8	.	.
CC(=O)Nc1sc2c(c1C#N)CCCC2	4.9	-1.6	-2.8	0.7	-4.1	.	.	.
COc1ccc(/C=C/C(=O)Nn2cnnc2)cc1	8.5	-2.5	-4.8	-2.0	80.5*	3.2	70.9*	4.0
N#Cc1cc(-c2ccccc2)nc(NN)n1	2.7	-3.7	1.7	-0.5	42.6*	-7.7	30.6*	6.5
CCOc1cc(C(=O)Nn2cnnc2)cc(OCC)c1OCC	0.0	-0.9	-10.5	3.8	34.8*	2.5	24.0	0.9
COC(=O)[C@]12C[C@H](CC(=O)NCc3cccs3)C(=O)N(Cc3cccc4ccccc34)C1=C[C@H](COCc1ccccc1)O[C@@H]2C	.	-2.1	.	.	.	.	.	.
SMILES	Exocytosis inh	SMARCA2 act	GASC-1 inh	MIN6 prolif	PfM18AAP inh-1	ALR inh	PfM18AAP inh-2	CTSL1 confirm
COc1cccc(-n2c(CCn3nc(C)c([N+](=O)[O-])c3C)n[nH]c2=S)c1	-1.3	-0.9	-4.9	2.1	31.8*	85.5*	1.6	-0.3
Fc1ccc(-n2c(=S)[nH]c3cccnc32)cc1	-4.8	1.2	-5.1	-0.1	36.7*	-4.0	3.8	1.7
CC1=CC(O)(c2ccccn2)P(=O)(c2ccccc2)C=C1C (configuration not stated)	.	-5.0	.	.	.	.	.	.
C=C1[C@@H](CCO)N(S(=O)C(C)(C)C)C[C@@H]1C (some centres not stated)	.	2.8	.	.	.	.	.	.
CC(C)=CCc1c(O)cc2c(c1O)C(=O)CC(c1ccccc1)O2 (configuration not stated)	-4.5	-2.7	2.9	-2.5	.	-6.1	.	.
CCc1nnc(NC(=O)CSc2nnc(-c3ccccc3O)o2)s1	-0.2	4.6	1.1	-3.0	34.3*	4.8	-17.4	-3.0
Cc1c(NC(=O)C2CCCN(S(=O)(=O)c3ccc(C(C)(C)C)cc3)C2)c(=O)n(-c2ccccc2)n1C (configuration not stated)	.	-0.6	.	.	.	.	.	.
CCOC(=O)[C@]12CCCCC/C=C\1N(CCc1ccc(Cl)cc1)C(=O)[C@H]2CC(=O)NCCCN1CCCC1=O	.	-1.9	.	.	.	.	.	.
N#Cc1ccc(Cn2ccc3ccc(-c4ccc5ccn(Cc6ccc(C#N)cc6)c5c4)cc32)cc1	.	-0.9	.	.	.	.	.	.
CCOC(=O)C(=CNc1ccccc1C)C(=O)OCC	-1.4	-1.6	9.4	-5.7	-2.0	-4.8	.	.
CC(C)Oc1cc(F)ccc1-c1cc(C(=O)NCc2cccs2)[nH]n1	1.6	-3.3	.	.	.	.	.	.
C=CCn1c(-c2sccc2C)n[nH]c1=S	?	-2.0	-1.9	0.6	31.9*	94.8*	-16.6	-1.7
O=C(CCc1ccccc1)N[C@H]1[C@@H](OC(=O)c2ccco2)CCC[C@@]12C(=O)N(Cc1ccccc1)c1ccccc12	.	0.3	.	.	.	.	.	.
CCC(C)(C)C(=O)N1CCc2cc(S(=O)(=O)N(C)Cc3ccco3)ccc21	.	2.3	.	.	.	.	.	.
C#CCNC(=O)C[C@H]1C[C@@]2(C(=O)OC)C(=C[C@H](C3CCCC3)O[C@@H]2C)N(Cc2ccco2)C1=O	.	-2.3	.	.	.	.	.	.
O=C(Nc1ccccc1C(=O)O)c1cccc(F)c1	-3.4	-2.1	3.6	-1.7	-7.4	.	.	.
